From the supplement of paper PMC12808144
Unmarked numbers belong to inactive results.

What follows are compounds tested on NHEM-hTERT (assay: cell viability relative to DMSO control (fraction of DMSO control); higher = less cytotoxic, active = 0.5 or less). Settings: 1 µM; 120 h.
Summary of the method: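 Patient-derived Mel-DCC-11, its resistant subline Mel-DCC-11-R (alone and with 8 µM of its selecting drug) and NHEM-hTERT immortalized melanocytes were exposed for 120 h to 315 approved anti-cancer drugs at 1 µM in duplicate. Luminescence was read with ATPlite 1step. Viability was normalised to vehicle controls and averaged over duplicates.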
With CCCCCCCCCCCCCCCCOP(=O)([O-])OCC[N+](C)(C)C [Miltefosine] the cell viability was 1.17.
In the case of CC(C)NCC(O)COc1cccc2ccccc12.Cl (stereo not drawn) [Propranolol hydrochloride], the cell viability is reported as 1.16.
With C1=C/COCc2cc(ccc2OCCN2CCCC2)Nc2nccc(n2)-c2cccc(c2)COC/1 [Pacritinib] the cell viability was 1.04.
With C[C@H](Nc1ncnc2nc[nH]c12)c1cc2cccc(Cl)c2c(=O)n1-c1ccccc1 [Duvelisib] the cell viability was 0.912.
With Cl.NNc1nncc2ccccc12 [Hydralazine hydrochloride] the cell viability was 1.12.
In the case of CC(O)(P(=O)(O)O)P(=O)(O)O [Etidronate], the cell viability is reported as 1.15.
Work on Nc1nc(=O)c2c(CCc3ccc(C(=O)N[C@@H](CCC(=O)O)C(=O)O)cc3)c[nH]c2[nH]1 [Pemetrexed acid] yielded a cell viability of 1.19.
Work on CC(=O)O[C@]1(C(C)=O)CC[C@H]2[C@@H]3C=C(C)C4=CC(=O)CC[C@]4(C)[C@H]3CC[C@@]21C [Megestrol acetate] yielded a cell viability of 1.04.
Work on CS(=O)(=O)CCNCc1ccc(-c2ccc3ncnc(Nc4ccc(OCc5cccc(F)c5)c(Cl)c4)c3c2)o1.Cc1ccc(S(=O)(=O)O)cc1.Cc1ccc(S(=O)(=O)O)cc1.O [Lapatinib ditosylate monohydrate] yielded a cell viability of 1.05.
CN(C)C(=N)N=C(N)N.Cl [Metformin hydrochloride] gave a cell viability of 1.07.
For C[C@@H](Oc1cc(-c2cnn(C3CCNCC3)c2)cnc1N)c1c(Cl)ccc(F)c1Cl [Crizotinib], the cell viability was 0.986.
Work on CC1(C)CCC(CN2CCN(c3ccc(C(=O)NS(=O)(=O)c4ccc(NCC5CCOCC5)c([N+](=O)[O-])c4)c(Oc4cnc5[nH]ccc5c4)c3)CC2)=C(c2ccc(Cl)cc2)C1 yielded a cell viability of 0.502.
CNC(=O)c1ccc(N2C(=S)N(c3ccc(C#N)c(C(F)(F)F)c3)C(=O)C2(C)C)cc1F [Enzalutamide] gave a cell viability of 1.11.
For COc1ccc2cc3[n+](cc2c1OC)CCc1cc2c(cc1-3)OCO2 [Berberine], the cell viability was 1.1.
Work on Clc1ccc(C(c2ccccc2Cl)C(Cl)Cl)cc1 (stereo not drawn) [Mitotan] yielded a cell viability of 0.958.
In the case of C[C@@H]1O[C@@H](OC[C@H]2O[C@@H](Oc3c(-c4ccc(O)c(O)c4)oc4cc(O)cc(O)c4c3=O)[C@H](O)[C@@H](O)[C@@H]2O)[C@H](O)[C@H](O)[C@H]1O [Rutin], the cell viability is reported as 1.09.
In the case of Cc1coc2c1C(=O)C(=O)c1c-2ccc2c(C)cccc12 [Tanshinone I], the cell viability is reported as 0.983.
In the case of O=c1cc(-c2ccc(O)cc2)oc2cc(O)cc(O)c12 [Apigenin], the cell viability is reported as 1.09.
COC(=O)c1ccc2c(c1)NC(=O)/C2=C(\Nc1ccc(N(C)C(=O)CN2CCN(C)CC2)cc1)c1ccccc1 [Nintedanib] gave a cell viability of 0.909.
C[C@@H]1O[C@@H](O[C@H]2[C@H](Oc3cc(O)c4c(c3)O[C@H](c3ccc(O)cc3)CC4=O)O[C@H](CO)[C@@H](O)[C@@H]2O)[C@H](O)[C@H](O)[C@H]1O [Naringin] was tested, and the cell viability was 0.986.
With O=C(/C=C/c1ccc(O)cc1)c1ccc(O)cc1O [Isoliquiritigenin] the cell viability was 0.982.
C[C@@H]1C[C@H]2[C@@H]3CCC4=CC(=O)C=C[C@]4(C)[C@@]3(F)[C@@H](O)C[C@]2(C)[C@@]1(O)C(=O)COP(=O)([O-])[O-].[Na+].[Na+] [Dexamethasone Sodium Phosphate] showed a cell viability of 1.2.
In the case of O=c1[nH]c(=O)n([C@H]2C[C@H](O)[C@@H](CO)O2)cc1F [Floxuridine], the cell viability is reported as 1.11.
With Nc1nc2[nH]nnc2c(=O)[nH]1 [8-Azaguanine] the cell viability was 1.08.
For NC(=O)c1cccc2cn(-c3ccc([C@@H]4CCCNC4)cc3)nc12 [Niraparib], the cell viability was 0.932.
Compound Oc1cc(O)cc(/C=C/c2ccc(O)c(O)c2)c1 [Piceatannol] has a cell viability of 1.09.
For Nc1ccn([C@@H]2O[C@H](CO)[C@@H](O)C2(F)F)c(=O)n1 [Gemcitabine], the cell viability was 0.639.
With CO[C@@]12[C@H](COC(N)=O)C3=C(C(=O)C(C)=C(N)C3=O)N1C[C@@H]1N[C@@H]12 [Mitomycin C] the cell viability was 0.685.
